Data: PubChem BioAssay (NCATS)
“And” between values parts separate entries of the source, which are not always exact repeats. Equal values may be shown once. Inconclusive results are not listed. Some structures have more than one record in an assay (separate samples or runs), and their calls can disagree. The source made the active and inactive calls. Calls follow the shape of the dose curve; as a rule, active = well fitted curve in the direction sought with a large enough effect; inconclusive = small, poorly fitted or top-dose-only effect, or another doubt; inactive = no such curve, though single readings can be large; an effect the other way counts as inactive or inconclusive.

Assays:
[1] = Viability qHTS for spleen associated tyrosine kinase inhibitor (SYKi) naive MV4-11 cells (AID 1963823); also: nearly all actives have a fitted effect of over 40% in size
How it was run: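 Cells: MV4-11, SYK inhibitor naive, 500 per well. Treatment: library compounds, 72 hr, 37 C, 5% CO2. Read-out: CellTiter-Glo luminescence after 10 min RT.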

[2] = Viability qHTS for spleen associated tyrosine kinase inhibitor (SYKi) drug resistant MV4-11 cells (AID 1963824); also: nearly all actives have a fitted effect of over 35% in size
How it was run: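 SYK inhibitor-resistant MV4-11 AML cells, 500 per well, added to predispensed compounds and incubated 72 hr at 37 C, 5% CO2. Viability measured by CellTiter-Glo luminescence after 10 min at room temperature.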

[3] = Cellular viability qHTS for adrenocortical cancer (ACC) cell line SW-13 (AID 1963989); details: SW-13 ACC cells viability, CellTiter-Glo, 48 h; activity (max response): stronger effect = lower value; also: nearly all actives have a fitted effect of over 65% in size;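 as to activity (max response): cells grown in serum-free medium with ITS supplement; % is scaled to controls: 0 for no effect and ±100 for the full control effect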
How it was run: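 Viability was read as CellTiter-Glo luminescence after 48 h compound treatment (up to 46 uM final) of SW-13 cells grown serum-free; titration curves were fit with a four-parameter logistic model to give IC50 and efficacy.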

[4] = Cellular viability qHTS for adrenocortical cancer (ACC) cell line NCI-H295R (AID 1963990); also: nearly all actives have a fitted effect of over 60% in size
How it was run: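 CellTiter-Glo ATP luminescence, read 48 h after compound addition, measured viability of NCI-H295R adrenocortical cells grown serum-free with ITS. Final concentrations spanned up to 46 uM. Data normalized to DMSO and doxorubicin, fitted for IC50 and maximal response.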
Potency is read from the fitted curve at half-maximal effect.

SMILES | Potency [1] | Potency [2] | Potency [3] | Potency [4] | activity (max response) [3]
C=CCc1cccc(/C=N/NC(=O)CN2CCN(Cc3ccccc3)CC2)c1O | 7420 nM (active) | 6.61 µM (active) | 8.91 µM (active) | 10 µM (active) | 
N[C@H](C(=O)O)c1ccc(O)cc1 | inactive | inactive |  | inactive | 5.01% (inactive)
CN(C)CCCOc1nn(Cc2ccccc2)c2ccccc12 | inactive | inactive and 13 µM (active) | 11.6 µM (active) | 14.6 µM (active) | 
Oc1cc(O)cc(/C=C/c2ccc(O)c(O)c2)c1 | 5.9 µM (active) and 5.17 µM (active) | 5.9 µM (active) and 2.59 µM (active) |  | inactive | -23.2% (inactive)
CC/C=C(\C(=O)N[C@@H]1C(=O)N2C(C(=O)OCOC(=O)C(C)(C)C)=C(COC(N)=O)CS[C@H]12)c1csc(N)n1 | inactive | inactive |  | inactive | 13.8% (inactive)
CC(=O)c1ccc(O)c(C(N)=O)c1 | inactive | inactive |  | inactive | 17.1% (inactive)
CO[C@@H](C)Cn1c(=O)n(C)c2cnc3ccc(-c4cncc(C(C)(C)O)c4)cc3c21 | 82 nM (active) | 0.332 µM (active) | 3.55 µM (active) | 0.891 µM (active) | 
CCOc1ccc(NS(=O)(=O)c2ccc(N)cc2)nn1 | inactive | inactive |  | inactive | 7.51% (inactive)
CC(=O)Nc1ccc(C(=O)O)cc1 | inactive | inactive |  | inactive | 11.7% (inactive)
CN1C(=O)[C@@H](NC(=O)c2n[nH]c(Cc3ccccc3)n2)COc2ccccc21 | inactive | inactive |  | inactive | 8.85% (inactive)
Cn1cc(-c2cc(Oc3cc(F)c(NC(=O)C4(C(=O)Nc5ccccc5)CC4)cc3F)ccn2)cn1 | 103 nM (active) | 0.461 µM (active) | 25.1 µM (active) | 28.2 µM (active) | 
CN[C@@H]1C[C@H]2O[C@@](C)([C@@H]1OC)n1c3ccccc3c3c4c(c5c6ccccc6n2c5c31)C(=O)N[C@H]4O | 11.9 nM (active) | 0.0237 µM (active) | 0.376 µM (active) | 0.15 µM (active) | 
O=C(CCN1CCN(CCO)CC1)N1c2ccccc2Sc2ccc(C(F)(F)F)cc21 | inactive | inactive |  | inactive | -5.01% (inactive)
C[C@@H]1CCN(C(=O)[C@H](CCCN=C(N)N)NS(=O)(=O)c2cccc3c2NC[C@H](C)C3)[C@@H](C(=O)O)C1 | inactive | inactive |  | inactive | 1.57% (inactive)
O=[N+]([O-])c1ccc(O)c2ncccc12 | 2.99 µM (active) and 4.68 µM (active) | 7.5 µM (active) and 4.68 µM (active) | 2.91 µM (active) and 10 µM (active) | 411 nM (active) and 2.82 µM (active) | 
C/C=C/c1ccc(O)c(OC)c1 | inactive | inactive |  | inactive | 1.66% (inactive)
C=CC(=O)N1CC[C@@H](Oc2nc(Nc3ccc(N4CCC(N5CCN(C)CC5)CC4)cc3)c(C(N)=O)nc2CC)C1 | 32.3 nM (active) | 0.091 µM (active) | 1.43 µM (active) | 7.15 µM (active) | 
C[C@]12CCC(=O)C=C1CC[C@@H]1[C@@H]2C(=O)C[C@@]2(C)[C@H]1CC[C@]2(O)C(=O)CO | inactive | inactive |  | inactive | 7.27% (inactive)
CC(=O)[C@]1(N)Cc2c(O)c3c(c(O)c2[C@@H](O[C@H]2C[C@H](O)[C@H](O)CO2)C1)C(=O)c1ccccc1C3=O | 5900 nM (active) | 4.68 µM (active) |  | inactive | -6.73% (inactive)
CCCCCCCCCCCCCCCC(=O)NCCO | inactive | inactive |  | inactive | 3.88% (inactive)
CC(=O)Nc1ccc(O)cc1 | inactive | inactive |  | inactive | -6.94% (inactive) and -15.1% (inactive)
CC(C)C[C@H](NC(=O)[C@H](Cc1ccccc1)NC(=O)OCc1ccccc1)C(=O)C=O | 23500 nM (active) | 20.9 µM (active) |  | inactive | -18.6% (inactive)
CCCNC(=O)NS(=O)(=O)c1ccc(Cl)cc1 | inactive | inactive |  | inactive | -2.41% (inactive)
CC(=O)Oc1cccc(C)c1 | inactive | inactive |  | inactive | 17.7% (inactive)

SMILES | Potency [1] | Potency [2] | Potency [3] | Potency [4] | activity (max response) [3]
COc1cc(OC)c(/C=C/S(=O)(=O)Cc2ccc(OC)c(OP(=O)(O)O)c2)c(OC)c1 | 11.8 nM (active) | 0.0148 µM (active) | 0.0398 µM (active) | 0.0282 µM (active) | 
O=C(CCl)Nc1cccc(NC2=NS(=O)(=O)c3ccccc32)c1 | 2630 nM (active) | 2.63 µM (active) | 8.91 µM (active) | 3.16 µM (active) | 
CC1=NS(=O)(=O)c2cc(Cl)ccc2N1 | inactive | inactive |  | inactive | 8.23% (inactive)
Nc1ccc(S(=O)(=O)c2ccc(N)cc2)cc1 | inactive | inactive |  | inactive | 8.46% (inactive)
CCCCCCCCCCCCCCCCOCCCOP(=O)(O)COC(CO)Cn1ccc(N)nc1=O (configuration not stated) | 2590 nM (active) | 3.26 µM (active) |  | inactive | -4.49% (inactive)
CC[C@]1(O)CC2CN(CCc3c([nH]c4ccccc34)[C@@](C(=O)OC)(c3cc4c(cc3OC)N(C)[C@H]3[C@@](O)(C(=O)OC)[C@H](OC(C)=O)[C@]5(CC)C=CCN6CC[C@]43[C@@H]65)C2)C1 (some centres not stated) | 33.2 nM (active) | 65.1 nM (active) and 33.2 nM (active) | 0.282 µM (active) | 14.1 µM (active) | 
O=C(Oc1ccccc1)c1ccccc1O | inactive | inactive |  | inactive | 1.95% (inactive)
O=C(NO)c1ccc(C2=Nc3ccccc3Oc3ccccc32)cc1 | 3320 nM (active) | 2.95 µM (active) | 22.4 µM (active) | 5.01 µM (active) | 
C1=C/COCc2cc(ccc2OCCN2CCCC2)Nc2nccc(n2)-c2cccc(c2)COC/1 | inactive and 118 nM (active) | inactive and 130 nM (active) | 4.47 µM (active) | 5.01 µM (active) | 
C[C@@H]1CC(=O)Nc2cccc(-c3cnn(C(C)(C)C)c3)c2N1 | 14800 nM (active) | 11.8 µM (active) |  | inactive | 2.32% (inactive)
CN1[C@@H]2CC[C@H]1CC(OC(=O)c1c[nH]c3ccccc13)C2 (some centres not stated) | inactive | inactive |  | inactive | -7.55% (inactive)
CSc1ccc(C(=O)/C=C/c2cc(C)c(OC(C)(C)C(=O)O)c(C)c2)cc1 | 3030 nM (active) | 4.28 µM (active) | 35.5 µM (active) | 39.8 µM (active) | 
CC(C)n1nc(-c2cc3cc(O)ccc3[nH]2)c2c(N)ncnc21 | 116 nM (active) | 668 nM (active) and 291 nM (active) | 5.8 µM (active) and 14.1 µM (active) | 2.31 µM (active) and 10 µM (active) | 
Nc1ccc(S(=O)(=O)Nc2ccccn2)cc1 | inactive | inactive |  | inactive | 6.67% (inactive)
CC(C)(O)CS(=O)(=O)Nc1ccc2c(c1)CCN(C(=O)COc1cccnc1)C2 | 20.9 nM (active) | 0.0295 µM (active) | 0.282 µM (active) | 0.112 µM (active) | 
COc1cccc(Nc2ncnn3ccc(CN4CC[C@@H](N)[C@H](O)C4)c23)c1 | 41.1 nM (active) | 0.184 µM (active) | 0.316 µM (active) | inactive | 
c1ccc2sc(SSc3nc4ccccc4s3)nc2c1 | inactive | inactive |  | inactive | -16.2% (inactive)
CN1C(=O)N[C@H](Cc2c[nH]c3c(Cl)cccc23)C1=O | inactive | inactive |  | inactive | -3.83% (inactive)
O=C(/C=C/c1ccc(Cl)cc1)N1CCC2(CC1)CN(Cc1ccc(Cl)c(Cl)c1)C(=O)O2 | 18600 nM (active) | 11.8 µM (active) |  | inactive | -3.3% (inactive)
CN1CCN(Cc2ccc(Nc3ncc(Cl)c(Nc4ccccc4S(=O)(=O)N(C)C)n3)cc2)CC1 | 6 nM (active) | 0.0096 µM (active) | 0.75 µM (active) | 0.237 µM (active) | 
Cc1ccc2c(Cl)cc(Cl)c(O)c2n1 | inactive | inactive |  | inactive | 9.37% (inactive)
CNC(=O)[C@H]1O[C@@H](n2cnc3c(NCc4cccc(I)c4)nc(Cl)nc32)[C@H](O)[C@@H]1O | 14800 nM (active) | 8.33 µM (active) |  | inactive | 2.68% (inactive)
CC[C@]12C=CCN3CC[C@@]4(c5cc([C@@]6(C(=O)OC)CC7C[C@@H](C(C)(F)F)CN(Cc8c6[nH]c6ccccc86)C7)c(OC)cc5N(C)[C@H]4[C@@](O)(C(=O)OC)[C@@H]1OC(C)=O)[C@@H]32 (some centres not stated) | 93.4 nM (active) | 0.105 µM (active) | 0.282 µM (active) | 0.708 µM (active) | 
O=C(O)CCCc1ccccc1 | inactive | inactive |  | inactive | 16.4% (inactive)
